Compound activity: PubChem, National Center for Advancing Translational Sciences (NCATS)
The sample as a whole holds a higher share of hits than the screen did.
LmPK inhibitor – blocks Leishmania mexicana pyruvate kinase activity; Q27686; purified LmPK, Kinase-Glo ATP luminescence, 1 h; Potency, µM (doses to about 57.5 µM), inactives show top-dose activity change, negative = inhibition, hits mostly inhibitors; 290,000 compounds, 0.37% hits; AID 1721; further: potency means the concentration at half of the fitted maximal effect; on the % scale 0 is the no-effect control and ±100 the full control effect
Target sequence (Q27686 whole entry, looked up): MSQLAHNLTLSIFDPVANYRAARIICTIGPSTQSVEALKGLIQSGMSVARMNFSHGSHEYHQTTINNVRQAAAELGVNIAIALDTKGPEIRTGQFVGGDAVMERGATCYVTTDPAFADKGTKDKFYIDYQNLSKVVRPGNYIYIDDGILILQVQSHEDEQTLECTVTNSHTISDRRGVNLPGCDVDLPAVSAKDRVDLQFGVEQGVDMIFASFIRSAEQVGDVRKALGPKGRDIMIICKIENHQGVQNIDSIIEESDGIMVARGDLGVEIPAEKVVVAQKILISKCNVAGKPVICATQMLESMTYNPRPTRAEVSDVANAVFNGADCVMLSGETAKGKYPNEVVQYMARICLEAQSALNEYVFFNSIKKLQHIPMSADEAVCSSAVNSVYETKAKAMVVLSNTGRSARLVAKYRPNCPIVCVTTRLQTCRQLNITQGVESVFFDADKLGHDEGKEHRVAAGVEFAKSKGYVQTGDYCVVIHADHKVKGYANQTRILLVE
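Kinase-Glo luminescence read after 1 h RT reaction of 0.1 nM LmPK with 0.5 mM PEP and 0.1 mM ADP. Activity scaled between uninhibited and enzyme-free controls.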
Cycloheximide cs – affects cycloheximide protein synthesis inhibition readout, counter-screen. cell reporter, cycloheximide protein synthesis inhibition counterscreen. max response, %. 300,000 compounds, 12% hits; in the data active means max response mostly above about 13%, no sharp cut-off; inactive means mostly below about 14%; further: read at 38.3 µM for the half of the compounds with a filed dose; 0% is about no effect
Tb PYK inh – inhibitors of Trypanosoma brucei pyruvate kinase; TbPYK enzyme, Kinase-Glo Plus ATP luminescence, 45 min; 410,000 compounds, 0.12% hits; AID 624173; Q57TT1; Potency, µM (top dose mostly 76.8 µM), without a hit: at the top dose activity, negative = inhibition, most hits filed as inhibitors; further: potency means the concentration at half of the fitted maximal effect; on the % scale 0 is the no-effect control and ±100 the full control effect; nearly all actives have a fitted effect of over 50% in size
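T. brucei PYK with substrate was exposed to pin-transferred compounds across a concentration series, then started with 130 uM ADP (final). After 45 min at room temperature, Kinase-Glo Plus luminescence was read, normalized and curve-fitted.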
FBPA Giardia inh – Giardia lamblia aldolase inhibition; A8B2U2; purified Giardia FBPA; Potency, µM (top dose mostly 59.6 µM), for inactives: at the top dose activity, negative = inhibition, most hits filed as inhibitors; 290,000 compounds, 0.71% hits; further: potency means the concentration at half of the fitted maximal effect; on the % scale 0 is the no-effect control and ±100 the full control effect; nearly all actives have a fitted effect of over 55% in size
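40 nM FBPA preincubated 10 min at RT with compound (up to 57.5 uM final), then substrate plus GAPDH/TPI/NAD/arsenate coupling and diaphorase/resazurin added. Fluorescence read after 20 min at RT, 525/598 nm.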
Shiga inhibitor – Shiga toxin inhibition; Vero cells, Shiga toxin protein synthesis inhibition reporter; AID 2315; inhibition, % at 38.7 µM; 290,000 compounds, 9.2% hits; in the data active means inhibition mostly above about 28%, no sharp cut-off; inactive means mostly below about 43%; further: 0% is about no effect
RE007 growth inh – less growth of the S. pombe RE007 Vpr strain; AID 651644; S. pombe RE007 Vpr strain, BacTiter-Glo ATP luminescence, 24 h; 360,000 compounds, 0.21% hits; Potency, µM (doses to about 92.2 µM), for inactives: top-dose activity change, negative = less growth, actives largely listed as inhibitors; active means well fitted falling curve with a large enough effect; inconclusive means small, poorly fitted or top-dose-only effect; inactive means no such curve, though single readings can be large or run the other way; further: potency means the concentration at half of the fitted maximal effect; on the % scale 0 is the no-effect control and ±100 the full control effect; nearly all actives have a fitted effect of over 50% in size
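Fission yeast strain RE007, carrying one chromosomally integrated HIV-1 vpr copy, was seeded at OD 0.01 in PMG+AL medium with 23 nL pinned compound. After 24 h at 30 °C and 99% humidity, viability was read by BacTiter-Glo luminescence.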
Numbers without * were called inactive; ? = inconclusive; . = not tested or not shown; + = active, no number; [ ] = remark or other dose. Unless noted, the call rests on the fitted dose curve; in most records, active means well fitted curve in the direction sought with a large enough effect; inconclusive means small, poorly fitted or top-dose-only effect, or another doubt; inactive means no such curve, though single readings can be large; an effect the other way counts as inactive or inconclusive.

SMILES	LmPK inhibitor	Cycloheximide cs	Tb PYK inh	FBPA Giardia inh	Shiga inhibitor	RE007 growth inh
Cc1ccc2oc(-c3ccco3)nc2c1	-27%	42*	0%	2%	101*	-11%
S=C(NCCc1ccccc1)NCc1cccs1	2%	54*	1%	5%	+	-11%
CC[C@H](CC[C@H](C)[C@@H]1CC[C@@H]2[C@H]3CC=C4C[C@@H](O)CC[C@]4(C)[C@H]3CC[C@]21C)C(C)C	.	.	.	9%[21.7 µM]	.	.
CNC(=S)N/N=C/c1c(C)cccc1Cl	2%	-1	3%	-10%	-18	3%
CC(C)c1ccc(S(=O)(=O)c2cnc(SCC(=O)Nc3cccc(C(F)(F)F)c3)nc2N)cc1	.	.	-5%	.	.	.
O=c1c(-c2ccc(F)c(F)c2)nc2cncnc2n1Cc1ccccc1	.	.	-5%	-11%	.	.
Cc1cccc2nc3c(nc12)-c1ccccc1C3=O	-3%	15	-6%	-4%	17	-20%
CCSc1nnc(NC(=O)c2ccc3ccccc3n2)s1	-17%	26*	-5%	-18%	120*	-28%
COCC1CCCN(C(=O)c2cc(COc3cncc(Cl)c3)on2)C1 (stereo unspecified)	0%	41*	-8%	2%	101*	10%
C/C(=N\Nc1nc2ccccc2[nH]1)c1ccc(N2CCOCC2)cc1	0%	40*	3%	-4%	61*	-2%
Cc1nc2cc(NC(=O)N3CCCCC3)ccc2n1C	-2%	19*	4%	8%	44*	-13%
CC(C)(C)N1C(=O)c2ccc(C(=O)Nc3ccc(-c4nc5ccccc5[nH]4)cc3)cc2C1=O	9%	29*	-2%	0%	47*	9%
CN(C)c1ccc(C(=O)OCC(=O)N2CCCCCC2)cc1	-7%	36*	6%	0%	106*	-29%
CC(=O)N1c2ccccc2Oc2cc3ccccc3cc21	1%	26*	2%	7%	53	-24%
O=S(=O)(c1ccccc1)c1nc(-c2cccs2)oc1NCC1CCCO1 (stereo unspecified)	0%	-1	1%	-11%	4	6%
CN(Cc1ccccc1)c1nc2c(c(=O)[nH]c(=O)n2C)n1CCCc1ccccc1	-1%	27*	-1%	4%	41	5%
Cc1cccc(CSCc2ccc(C(=O)NCCc3ccccc3)o2)c1	.	.	1%	.	.	.
N/C(=N\OC(=O)c1cc(Br)ccc1Cl)c1ccccn1	-18%	52*	1%	1%	77*	-28%
Nc1ccc2ncccc2c1	-10%	48*	-28%	2.2µM*	136*	-4%
CC(NC(=O)c1ccccc1)C(=O)N/N=C/c1cccc([N+](=O)[O-])c1 (stereo unspecified)	1%	17*	-4%	-8%	93	47%
FC(F)(F)c1ccccc1-c1nc(Nc2ccncc2)c2ccccc2n1	.	.	.	-6%	.	.
CC1CCN(CCCOc2ccc(Cl)cc2Br)CC1	8%	26*	12%	?	73*	-8%
CNC(=O)c1cc(C)c(-c2ccccc2)s1	0%	46*	-12%	0%	35	-8%
CCC(=O)N1CCCc2cc(S(=O)(=O)N3CCC(C(=O)Nc4ccc(C#N)cc4)CC3)ccc21	.	.	0%	.	.	.
Cc1cc(C)cc(NC(=O)Nc2ccc(N3CCCCC3)cc2)c1	-14%	38*	-25%	-2%	27	2%
COc1ccc(Cl)cc1NC(=O)Nc1ccc(C(=O)N2CCCC2)cc1	-10%	17*	0%	.	55*	5%
CCn1c(=O)cc(OCC(=O)Nc2cc(OC)c(OC)c(OC)c2)c2ccccc21	.	.	-5%	.	.	.
COc1ccc(-c2noc(-c3ccc(NCc4ccccc4OC)c([N+](=O)[O-])c3)n2)cc1	.	.	-3%	.	.	.
CCN1C(=NCCN2CCOCC2)N[C@@H](CCc2ccccc2)C(C(=O)OC)=C1C	-10%	7	.	-1%	1	.
COC(=O)C1=C(C(=O)OC)[C@@H]2N(C)c3ccccc3[C@@]23C[C@@H](C(=O)OC)N(S(=O)(=O)c2ccc(C#N)cc2)C3=N1	-4%[11.5 µM]	.	.	3%[12.9 µM]	.	.
